The supplement of paper PMC12350171
Counter-ions that a name gives are not always drawn. A number with no mark means an inactive call.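 Rule for the calls: active = AUC significantly below DMSO controls by Student t-fit with adjusted P under 0.01; inactive = not significantly reduced.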

The molecules below were run on Vibrio cholerae (assay: growth AUC normalised to DMSO control (fraction of control); higher = less growth inhibition, active = hit call of the paper). Details: 20 µM.
Method in brief: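 For the AUC endpoint, growth curves were integrated by the trapezoidal rule up to the exponential-to-stationary transition and normalised to DMSO controls on the same plate. The curves came from OD578 readings taken hourly for 24 h, in three biological replicates. Pathogens had been passaged anaerobically twice and inoculated at an OD578 of 0.01 into pre-reduced mGAM plates carrying 20 μM compound and 1% DMSO, sealed with breathable membranes. Medium for Haemophilus parainfluenzae also contained hemin and NAD.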
In the case of `CN(C)CCOC(c1ccccc1)c1ccccc1` [Diphenhydramine hydrochloride], the “growth AUC normalised to DMSO control” value is reported as 0.976.
For `COC(=O)C1=C(C#N)NC(C)=C(C(=O)OC(C)C)C1c1cccc([N+](=O)[O-])c1` (configuration not stated) [Nilvadipine], the “growth AUC normalised to DMSO control” value was 1.02.
With `Nc1nc2n[nH]nc2c(=O)[nH]1` [Azaguanine-8] the “growth AUC normalised to DMSO control” value was 1.01.
`CCN(CC)CCOC(=O)C(Cc1cccc2ccccc12)CC1CCCO1` (configuration not stated) [Nafronyl oxalate] was tested, and the “growth AUC normalised to DMSO control” value was 0.943.
With `O=c1n(CCCN2CCN(c3cccc(Cl)c3)CC2)nc2ccccn12` [Trazodone hydrochloride] the “growth AUC normalised to DMSO control” value was 0.957.
`CCCOc1ccc(C(=O)OCCN(CC)CC)cc1N` [Proparacaine hydrochloride] was tested, and the “growth AUC normalised to DMSO control” value was 1.08.
`CN1CCCN(C(c2ccccc2)c2ccc(Cl)cc2)CC1` (configuration not stated) [Homochlorcyclizine dihydrochloride] was tested, and the “growth AUC normalised to DMSO control” value was 0.861.
For `CCCCOC(=O)c1ccc(N)cc1` [Butamben], the “growth AUC normalised to DMSO control” value was 0.989.
For `OC(CCN1CCCCC1)(c1ccccc1)c1ccccc1` [Pridinol methanesulfonate salt], the “growth AUC normalised to DMSO control” value was 1.07.
For `CCCNC(C)C(=O)Nc1ccccc1C` (configuration not stated) [Prilocaine hydrochloride], the “growth AUC normalised to DMSO control” value was 1.
In the case of `COc1cccc2c1C(=O)c1c(O)c3c(c(O)c1C2=O)C[C@@](O)(C(=O)CO)C[C@@H]3O[C@H]1C[C@H](N)[C@H](O)[C@H](C)O1` [Doxorubicin hydrochloride], the “growth AUC normalised to DMSO control” value is reported as 0.998.
In the case of `CCC(=O)OCC(=O)[C@@]1(OC(=O)CC)[C@H](C)C[C@H]2[C@H]3[C@H]([C@@H](O)C[C@@]21C)[C@@]1(C)C=CC(=O)C=C1C[C@H]3Cl` [Alclometasone dipropionate], the “growth AUC normalised to DMSO control” value is reported as 0.999.
With `Nc1nc(N)nc(-c2cc(Cl)ccc2Cl)n1` [Irsogladine maleate] the “growth AUC normalised to DMSO control” value was 0.999.
`CC(C)(C)NCC(O)c1ccc(O)c(CO)c1` (configuration not stated) [Salbutamol] was tested, and the “growth AUC normalised to DMSO control” value was 0.984.
In the case of `C[C@H](CCC(=O)O)[C@H]1CC[C@H]2[C@@H]3[C@@H](O)C[C@@H]4C[C@H](O)CC[C@]4(C)[C@H]3CC[C@]12C` [Urosiol], the “growth AUC normalised to DMSO control” value is reported as 1.04.
For `OCCN1C[C@H](O)[C@@H](O)[C@H](O)[C@H]1CO` [Miglitol], the “growth AUC normalised to DMSO control” value was 0.986.
`CCCC(CCC)C(=O)O` [Valproic acid] was tested, and the “growth AUC normalised to DMSO control” value was 1.05.
`CCOC(=O)c1ccc(N)cc1` [Benzocaine] was tested, and the “growth AUC normalised to DMSO control” value was 1.07.
For `CCSc1ccc2c(c1)N(CCCN1CCN(C)CC1)c1ccccc1S2` [Thiethylperazine maleate], the “growth AUC normalised to DMSO control” value was 0.983.
For `COC(=O)Nc1nc2cc(C(=O)c3ccc(F)cc3)ccc2[nH]1` [Flubendazol], the “growth AUC normalised to DMSO control” value was 0.993.
`O=C(Cn1ccnc1[N+](=O)[O-])NCCO` [Etanidazole] was tested, and the “growth AUC normalised to DMSO control” value was 1.03.
`Cc1cccc(N(C)C(=S)Oc2ccc3ccccc3c2)c1` [Tolnaftate] was tested, and the “growth AUC normalised to DMSO control” value was 0.991.
For `CCC(C)n1ncn(-c2ccc(N3CCN(c4ccc(OCC5COC(Cn6cncn6)(c6ccc(Cl)cc6Cl)O5)cc4)CC3)cc2)c1=O` (configuration not stated) [Itraconazole], the “growth AUC normalised to DMSO control” value was 1.04.
In the case of `C[C@]12C[C@H](O)[C@H]3[C@@H](CCC4=CC(=O)CC[C@@]43C)[C@@H]1CC[C@@H]2C(=O)CO` [Corticosterone], the “growth AUC normalised to DMSO control” value is reported as 0.984.
For `Nc1c(Br)cc(Br)cc1CN[C@H]1CC[C@H](O)CC1` [Ambroxol hydrochloride], the “growth AUC normalised to DMSO control” value was 0.963.
With `O=C(O)c1cn(C2CC2)c2cc(N3CCNCC3)c(F)cc2c1=O` [Ciprofloxacin hydrochloride monohydrate] the “growth AUC normalised to DMSO control” value was 0.0273 (active).
With `OCCOCCN1CCN(C(c2ccccc2)c2ccc(Cl)cc2)CC1` (configuration not stated) [Hydroxyzine dihydrochloride] the “growth AUC normalised to DMSO control” value was 0.975.
With `CN1CCC(OC(c2ccccc2)c2ccccc2)CC1` [Diphenylpyraline hydrochloride] the “growth AUC normalised to DMSO control” value was 0.962.
With `NCc1ccc(S(N)(=O)=O)cc1` [Mafenide hydrochloride] the “growth AUC normalised to DMSO control” value was 1.03.
For `O=C(O)CCc1nc(-c2ccccc2)c(-c2ccccc2)o1` [Oxaprozin], the “growth AUC normalised to DMSO control” value was 1.01.
In the case of `CCN(CC)CCNC(=O)c1cc(Br)c(N)cc1OC` [Bromopride], the “growth AUC normalised to DMSO control” value is reported as 1.01.
For `CN(C/C=C/c1ccccc1)Cc1cccc2ccccc12` [Naftifine hydrochloride], the “growth AUC normalised to DMSO control” value was 0.933.
